Measured values from PubChem BioAssay (NCATS).
Results filed as inconclusive are left out. Entries that show only a call come without a potency. A number with no mark means an inactive call. Active and inactive are the calls of the source. The call rests on the fitted dose curve; in most records, active means well fitted curve in the direction sought with a large enough effect; inconclusive means small, poorly fitted or top-dose-only effect, or another doubt; inactive means no such curve, though single readings can be large; an effect the other way counts as inactive or inconclusive.

Columns and labels:
[1] = target: Cellular tumor antigen p53 (Homo sapiens) (UniProt P04637); assay: Primary qHTS for small molecule compounds that upregulate eGFP-tagged delta133p53alpha (in N-terminal) cells. (AID 2060322); conditions: NCI-H358 eGFP-delta133p53alpha fluorescence, 24 h; activation: hits give high values; further: nearly all actives have a fitted effect of over 75% in size; further: potency means the concentration at half of the fitted maximal effect; on activation: series mostly up to about 56 µM
Summary of the method: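 NCI-H358 cells pre-induced 24 h with 10 ng/ml doxycycline to express N-terminal eGFP-delta133p53alpha, then dosed 24 h at 37C without doxycycline; fixed, Hoechst-stained, GFP intensity by laser scanning cytometry, normalized to DMSO (0%) and 57.5 uM 5-azacytidine (100%).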

[2] = target: Aldehyde dehydrogenase, mitochondrial (Homo sapiens) (UniProt P05091); assay: qHTS for Inhibitors of the Aldehyde Dehydrogenase Family (ALDH2) Primary screen (AID 2061308); further: nearly all actives have a fitted effect of over 55% in size
[3] = target: Retinaldehyde dehydrogenase 3 (Homo sapiens) (UniProt P47895); assay: qHTS for Inhibitors of the Aldehyde Dehydrogenase Family (ALDH1A3) Primary screen (AID 2061315)
[4] = target: Aldehyde dehydrogenase 1A1 (Homo sapiens) (UniProt P00352); assay: qHTS for Inhibitors of the Aldehyde Dehydrogenase Family (ALDH1A1) Confirmatory screens (AID 2061316); further: nearly all actives have a fitted effect of over 65% in size

Sequence of Cellular tumor antigen p53 (Homo sapiens) (P04637 whole entry, looked up): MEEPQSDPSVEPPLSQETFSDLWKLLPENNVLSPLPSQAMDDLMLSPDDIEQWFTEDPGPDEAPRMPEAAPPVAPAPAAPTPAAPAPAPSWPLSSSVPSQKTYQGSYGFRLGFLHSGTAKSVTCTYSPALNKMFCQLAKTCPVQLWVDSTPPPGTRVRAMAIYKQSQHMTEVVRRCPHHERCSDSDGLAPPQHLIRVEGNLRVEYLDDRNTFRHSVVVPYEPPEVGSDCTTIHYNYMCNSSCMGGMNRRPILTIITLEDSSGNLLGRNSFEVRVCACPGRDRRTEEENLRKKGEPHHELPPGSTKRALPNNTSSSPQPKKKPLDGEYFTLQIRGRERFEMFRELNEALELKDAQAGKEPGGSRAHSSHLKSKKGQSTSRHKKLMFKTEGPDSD

SMILES: O=C(O)/C=C/c1ccc(O[C@@H]2O[C@H](CO)[C@@H](O)[C@H](O)[C@H]2O)cc1
- activation [1]: -3.82%
- Potency [2]: inactive
- Potency [3]: inactive

SMILES: CC(C)C[C@H](NC(=O)[C@@H]1O[C@H]1C(=O)O)C(=O)NCCCCN=C(N)N
- activation [1]: -8.33%
- Potency [2]: inactive
- Potency [3]: inactive

SMILES: COC(=O)Cn1nc(-c2cccc(OC)c2)c2ccccc21
- activation [1]: -1.67%
- Potency [2]: inactive
- Potency [3]: inactive

SMILES: CC(=O)c1c(O)cc(O[C@@H]2O[C@H](CO)[C@@H](O)[C@H](O)[C@H]2O)cc1O
- activation [1]: -8.04%
- Potency [2]: inactive
- Potency [3]: inactive
- Potency [4]: inactive

SMILES: CCCOc1ccc(S(=O)(=O)N2CCN(CCO)CC2)cc1-c1nc2c(CCC)cn(CC)c2c(=O)[nH]1
- activation [1]: -0.893%
- Potency [2]: inactive
- Potency [3]: inactive

SMILES: CC(=O)O[C@H]1[C@@H](O)[C@H](O[C@H]2[C@@H]3C=CO[C@@H](O[C@H]4O[C@@H](CO)[C@H](O)[C@@H](O)[C@@H]4O)[C@@H]3[C@@]3(CO)O[C@@H]23)O[C@@H](C)[C@@H]1OC(=O)/C=C/c1ccccc1
- activation [1]: -17.9%
- Potency [2]: inactive
- Potency [3]: inactive

SMILES: Cc1ccc(OC[C@H](O)[C@H](C)NC(C)C)c2c1CCC2
- activation [1]: 10.3%
- Potency [2]: inactive
- Potency [3]: inactive

SMILES: O=C1CCC(=O)N(O)CCCCCNC(=O)CCC(=O)N(O)CCOCCNC(=O)CCC(=O)N(O)CCCCCN1
- activation [1]: -16.8%
- Potency [2]: inactive
- Potency [3]: inactive

SMILES: CCCOC(c1cc2nccc(C(=O)O)c2[nH]1)c1ccccc1Cl (stereo not drawn)
- activation [1]: 0.333%
- Potency [2]: inactive
- Potency [3]: inactive

SMILES: O=C(O)C[C@H]1CCC(=O)[C@@H]1C/C=C\CCOC1OC(CO)C(O)C(O)C1O (stereo partly drawn)
- activation [1]: -3.82%
- Potency [2]: inactive
- Potency [3]: inactive

SMILES: COc1cc(/C=C/C(=O)OC2CC3CCC2(C)C3(C)C)ccc1O (stereo not drawn)
- activation [1]: -14.5%
- Potency [2]: inactive
- Potency [3]: inactive

SMILES: Cc1ccc(C)c(S(=O)(=O)n2cnc3ccccc32)c1
- activation [1]: 1%
- Potency [2]: inactive
- Potency [3]: inactive

SMILES: CCC(O)(C(=O)OCc1ccccc1NC(=O)CCC(=O)O)C(C)O (stereo not drawn)
- activation [1]: 4.58%
- Potency [2]: inactive
- Potency [3]: inactive

SMILES: C[C@@H]1C(=O)O[C@H]2[C@H](O)C34[C@H]5C[C@@H](C(C)(C)C)C36[C@@H](OC(=O)[C@@H]6O)O[C@@]4(C(=O)O5)[C@@]12O (stereo partly drawn)
- activation [1]: 0.763%
- Potency [2]: inactive
- Potency [3]: inactive

SMILES: N#Cc1cc(-c2ccnc(Nc3ccc(N4CCOCC4)cc3)n2)ccc1OC1CCOCC1
- activation [1]: -18.8%
- Potency [2]: inactive
- Potency [3]: inactive

SMILES: C/C=C(\C)C(=O)O[C@H]1[C@H](O)[C@]2(COC(C)=O)[C@H](O)C[C@]3(C)C(=CCC4[C@@]5(C)CC[C@H](O[C@@H]6O[C@H](C(=O)O)[C@@H](O[C@@H]7O[C@H](CO)[C@@H](O)[C@H](O)[C@H]7O)[C@H](O)[C@H]6O[C@@H]6O[C@H](CO)[C@@H](O)[C@H](O)[C@H]6O)[C@](C)(CO)C5CC[C@]43C)[C@@H]2CC1(C)C (stereo partly drawn)
- activation [1]: -8.4%
- Potency [2]: inactive
- Potency [3]: inactive

SMILES: O=C(Nc1cccc2cccnc12)c1ccc(N2C(=O)[C@@H]3C4C=CC(C4)[C@@H]3C2=O)cc1
- activation [1]: 2.33%
- Potency [2]: inactive
- Potency [3]: inactive

SMILES: c1ccc(Cc2ncc3c(n2)CCNCC3)cc1
- activation [1]: 7%
- Potency [2]: inactive
- Potency [3]: inactive

SMILES: Nc1nonc1C(=Nc1ccc(F)c(Cl)c1)NO
- activation [1]: -6.33%
- Potency [2]: inactive
- Potency [3]: inactive

SMILES: C[C@@H]1C[C@@H](O)[C@@]23CO[C@]2(CO)C[C@@H](O)CC3[C@@]12CC(c1ccoc1)OC2=O (stereo partly drawn)
- activation [1]: -7.14%
- Potency [2]: inactive
- Potency [3]: inactive

SMILES: CC(=O)O[C@@H](CO[C@@H]1O[C@H](CO)[C@H](O)[C@H](O)[C@H]1O)[C@]1(C)C=C2CC[C@@H]3C(C)(C)[C@@H](O)CC[C@@]3(C)[C@@H]2CC1
- activation [1]: 18.3%
- Potency [2]: inactive
- Potency [3]: inactive

SMILES: CCC(=O)O[C@H]1C(C)(C)[C@H]([C@@H](O)C(=O)OC)[C@]2(C)C(=O)[C@@]1(O)[C@H]1O[C@]13C1CC(=O)O[C@@H](c4ccoc4)[C@]1(C)CCC32 (stereo partly drawn)
- activation [1]: -20.6%
- Potency [2]: inactive
- Potency [3]: inactive

SMILES: OC[C@H]1O[C@@H](Oc2ccc3c(c2)OC[C@H]2c4cc5c(cc4O[C@@H]32)OCO5)[C@H](O)[C@@H](O)[C@@H]1O
- activation [1]: -13.7%
- Potency [2]: inactive
- Potency [3]: inactive

SMILES: C[C@@H]1O[C@@H](O[C@H]2[C@H](OC(=O)[C@]34CCC(C)(C)C[C@H]3C3=CCC5[C@@]6(C)C[C@@H](O)[C@@H](O)[C@@](C)(CO)C6[C@H](O)C[C@@]5(C)[C@]3(C)CC4)OC[C@H](O)[C@@H]2O)[C@H](O)[C@H](O)[C@H]1O[C@@H]1OC[C@@H](O)[C@H](O[C@H]2O[C@H](C)[C@@H](O)[C@H](O)[C@@H]2O)[C@H]1O (stereo partly drawn)
- activation [1]: -2.68%
- Potency [2]: inactive
- Potency [3]: inactive

SMILES: COc1cccc(NCCC2(c3ccccc3)CC(C)(C)OC(C)(C)C2)c1
- Potency [1]: 21.7 µM (active)
- Potency [2]: inactive
- Potency [3]: inactive

SMILES: C[C@@H]1C[C@@H](O)[C@@]23CO[C@]2(CO)CCC[C@@H]3[C@@]12C[C@@H](c1ccoc1)OC2=O
- activation [1]: 24.4%
- Potency [2]: inactive
- Potency [3]: inactive

SMILES: C=C1C(=O)OC2CC(COC(=O)C(C)C)=C(C(C)CCCOC(C)=O)[C@@H](OC(C)=O)C12 (stereo partly drawn)
- activation [1]: 6.87%
- Potency [2]: inactive
- Potency [3]: inactive

SMILES: C[C@@H]1O[C@@H](O[C@H]2[C@H](OC(=O)C34CCC5(C)C(=CCC6C7(C)CC(O)C(O[C@@H]8O[C@H](C(=O)O)[C@@H](O)[C@H](O)[C@H]8O)C(C)(C(=O)O)C7CCC65C)C3CC(C)(C)CC4O)O[C@H](C)[C@@H](O)[C@@H]2O)[C@H](O)[C@@H](O[C@@H]2OC[C@](O)(CO)[C@H]2O[C@@H]2O[C@H](CO)[C@@H](O)[C@H](O)[C@H]2O)[C@H]1O (stereo partly drawn)
- activation [1]: 8.4%
- activity change, negative = inhibition [2]: 0.837% [at 11.2 µM]
- activity change, negative = inhibition [3]: 5.31% [at 11.2 µM]

SMILES: COc1cc(C(=O)OC[C@H]2O[C@H](O[C@@]3(CO)O[C@@H](CO)[C@H](O)[C@H]3O)[C@H](O)[C@@H](O)[C@@H]2O)ccc1O
- activation [1]: -1.53%
- Potency [2]: inactive
- Potency [3]: inactive
